Laboratory results taken from PubChem BioAssay AID2315 (National Center for Advancing Translational Sciences (NCATS), 2010).
The campaign covered roughly 290,000 compounds. About 27,000 (9.3%) were called active. Shown is part of a subset that was picked to be rich in actives. Unmarked numbers belong to inactive results. Cut-off read from the data, not from the text of the source: active = inhibition mostly above about 28% (no sharp cut-off); inactive = mostly below about 43%.

Assay: A qHTS for Small Molecule Inhibitors of Shiga Toxin; note: 0% is about no effect
Conditions: Vero cells, Shiga toxin protein synthesis inhibition reporter; at 38.7 µM, active compounds read high

Question: With `CCCNC(=O)c1ccc(Cl)c(Cl)c1` as the compound, how does the inhibition read?
Answer: -6.36%

Question: With `c1csc(-c2nnc(COc3ncnc4sccc34)o2)c1` as the compound, how does the inhibition read?
Answer: 13.6%

Question: With `O=S(=O)(c1cccc(Cn2nnc(-c3ccc(F)cc3)n2)c1)N1CCOCC1` as the compound, how does the inhibition read?
Answer: -6.53%

Question: With `COc1cccc(OCC(=O)Nc2ccccc2C(N)=O)c1` as the compound, how does the inhibition read?
Answer: 75.1% (active)

Question: Which inhibition does the source give for `CCCCC(CC)CNCc1cccn1CCN1CCOCC1` (stereo not drawn) here?
Answer: -23.2%

Question: Which inhibition does the source give for `Nc1nc(NCc2ccccc2)n(-c2ccccc2)n1` here?
Answer: -6.24%

Question: Which inhibition does the source give for `COC(=O)c1ccc(COc2ccc(/C=C/C(=O)c3ccc(OC)c(CSCC(=O)O)c3)cc2OC)cc1` here?
Answer: 10.1%

Question: With `CN1C(=O)[C@H]2[C@@H](C3CC3)N3C(=O)CN(Cc4ccccc4)C(=O)[C@@]3(C)[C@H]2C1=O` as the compound, how does the inhibition read?
Answer: 1.87%

Question: Which inhibition does the source give for `Cc1ccccc1Nc1nc(-c2cccnc2)cs1` here?
Answer: 76.4% (active)

Question: Which inhibition does the source give for `C/C(=N\NS(=O)(=O)c1ccc(Cl)cc1)c1ccc(NC(=O)c2ccco2)cc1` here?
Answer: 34% (active)

Question: Which inhibition does the source give for `CCCC(=O)Nc1cccc(-c2cn3ccsc3n2)c1` here?
Answer: 22.4%

Question: Which inhibition does the source give for `Cc1ccccc1-c1nc(CS(=O)(=O)CC(=O)NC(C)c2ccccc2)c(C)o1` (stereo not drawn) here?
Answer: -2.18%

Question: Which inhibition does the source give for `O=S(=O)(c1cccc(S(=O)(=O)N2CCC(n3nnc4ccccc43)CC2)c1)N1CCCCC1` here?
Answer: -25.2%

Question: For `NC(=O)Nc1ccccc1C(=O)NCCc1ccccc1`, which inhibition is on record?
Answer: 83.7% (active)

Question: For `COc1cccc2cc(C(N)=O)/c(=N\NC(=O)c3ccccc3)oc12`, which inhibition is on record?
Answer: 97% (active)

Question: With `c1c2c(cc3sc(N4CCCCC4)nc13)OCCO2` as the compound, how does the inhibition read?
Answer: 14.5%

Question: For `CCC(C)N1CC(=O)N2Cc3[nH]c4ccccc4c3C[C@H]2C1=O` (stereo partly drawn), which inhibition is on record?
Answer: -5.65%

Question: Which inhibition does the source give for `CC(=O)Nc1cccc(NC(=O)CSc2nccn2Cc2ccc(F)cc2)c1` here?
Answer: -6.32%

Question: With `O=C(Cc1cccc2ccccc12)NCCC1=CCCCC1` as the compound, how does the inhibition read?
Answer: -13.5%

Question: For `COc1cc(NC(=O)c2cccs2)ccc1NC(=O)c1ccccc1Cl`, which inhibition is on record?
Answer: 39.7%

Question: Which inhibition does the source give for `Cc1c(CN2CC[C@@H](N3CCN(c4ccccn4)CC3)[C@H](O)C2)[nH]c2ccc(F)cc12` here?
Answer: -5.39%

Question: Which inhibition does the source give for `Cc1nc(-c2ccc(Cl)cc2)sc1C(=O)NN` here?
Answer: -18.4%

Question: Which inhibition does the source give for `O=C(COC(=O)CNC(=O)c1ccccc1F)NCC(F)(F)F` here?
Answer: 16.2%

Question: With `CCN1CCCC1CNC(=O)c1cc2cc(OC)c(OC)cc2[nH]1` (stereo not drawn) as the compound, how does the inhibition read?
Answer: -5.24%

Question: With `Cc1ccc(NC(=O)COC(=O)C2C3CC4OC(=O)C2C4C3)cc1Cl` (stereo not drawn) as the compound, how does the inhibition read?
Answer: 17.4%

Question: With `O=C(Nc1ccncc1)c1cc2ccccc2o1` as the compound, how does the inhibition read?
Answer: 57.4% (active)

Question: With `COC(=O)C1(C)CC1(c1ccccc1)c1ccccc1` (stereo not drawn) as the compound, how does the inhibition read?
Answer: -7.31%

Question: For `O=C(CCS(=O)(=O)c1ccccc1)NC1CCCC1`, which inhibition is on record?
Answer: 55.4% (active)

Question: With `O=C(Nc1nc(-c2ccncc2)cs1)C1COc2ccccc2O1` (stereo not drawn) as the compound, how does the inhibition read?
Answer: -4.34%

Question: Which inhibition does the source give for `O=C(CNC(=O)c1ccc(Br)o1)NCC1CCCO1` (stereo not drawn) here?
Answer: -17.7%

Question: Which inhibition does the source give for `CCc1nn(CCCC(=O)Nc2ccc(C)c(C)c2)c(=O)c2cc3occc3n12` here?
Answer: -3.08%

Question: With `COc1ccccc1C1/C(=C(/O)c2ccc(C)cc2)C(=O)C(=O)N1Cc1ccco1` (stereo not drawn) as the compound, how does the inhibition read?
Answer: -8.56%

Question: Which inhibition does the source give for `O=C(Cn1ncc(N2CCCC2)c(Br)c1=O)c1ccc(Cl)cc1` here?
Answer: 37.7% (active)

Question: With `CC(C)c1ccc(C(=O)OC2CCOC2=O)cc1` (stereo not drawn) as the compound, how does the inhibition read?
Answer: -21.8%

Question: With `Cc1c(NC(=O)c2c([N+](=O)[O-])cnn2C)c(=O)n(-c2ccccc2)n1C` as the compound, how does the inhibition read?
Answer: -11.5%

Question: With `CCOC(=O)/C(C#N)=C\c1c(C)cc(C)c(COC(C)=O)c1C` as the compound, how does the inhibition read?
Answer: 30.8% (active)

Question: With `O=C(CC(c1ccccc1)c1ccccc1)NCC(O)c1ccc([N+](=O)[O-])cc1` (stereo not drawn) as the compound, how does the inhibition read?
Answer: -4.27%

Question: For `CCCCn1c(O)c(C(CC)=NCc2ccco2)c(=O)[nH]c1=O`, which inhibition is on record?
Answer: -7.37%

Question: With `CCOC(=O)c1c(N)nn(C(=O)c2ccccc2)c1-c1ccccc1` as the compound, how does the inhibition read?
Answer: -3.34%

Question: Which inhibition does the source give for `Cc1occc(=O)c1OCc1ccc(F)cc1` here?
Answer: -2.22%

Question: Which inhibition does the source give for `CCCc1cc(=O)oc2c(C)c(OC(C)C(=O)NCC(O)c3ccccc3)ccc12` (stereo not drawn) here?
Answer: -4.11%

Question: For `Cc1ccccc1OCC(=O)NCC(=O)OCC(=O)c1ccc2ccccc2c1`, which inhibition is on record?
Answer: 12.1%

Question: Which inhibition does the source give for `COc1ccc(NC(=O)c2cc([N+](=O)[O-])ccc2NC(=O)CNC2CCCCC2C)c(OC)c1` (stereo not drawn) here?
Answer: 7.27%

Question: With `O=c1[nH]cccc1-c1nc2ccccc2n1Cc1ccc(Cl)cc1` as the compound, how does the inhibition read?
Answer: -20.4%

Question: For `O=C(CCN1CCCO1)N1CCCC(N2CCN(c3cccc(C(F)(F)F)c3)CC2)C1` (stereo not drawn), which inhibition is on record?
Answer: 3.43%

Question: With `CCCCN(CC)CCNC(=O)CCNC(=O)Cn1ccc2ccccc2c1=O` as the compound, how does the inhibition read?
Answer: -4.87%

Question: Which inhibition does the source give for `CCC1OC(c2ccc([N+](=O)[O-])cc2)=Nc2ccccc21` (stereo not drawn) here?
Answer: 6.08%

Question: Which inhibition does the source give for `COc1ccc(C(=O)NCCSc2ccccc2C)cc1` here?
Answer: 47.6% (active)
